# Counter-ions that a name gives are not always drawn.
# Tested on: Drosophila S2 cl14 SmoIP sensor cells
# Test: normalized SmoIP GFP fluorescence (untreated unstimulated = 0%, untreated Hh-stimulated = 100%); higher = more Smo activation sensor fluorescence
# Conditions: compound concentration: 2 uM, 24 h
# [1] = stimulation: Hh conditioned medium (+Hh)
# [2] = stimulation: mock conditioned medium (-Hh)
# 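Also: flow cytometry read-out as median GFP intensity of gated cells, compounds added 30 min before Hh-conditioned or mock medium, mock-treated cells serving as unstimulated baseline.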
Compound,normalized SmoIP GFP fluorescence [1] [%],normalized SmoIP GFP fluorescence [2] [%]
CC[C@H](Nc1ncnc2[nH]cnc12)c1nc2cccc(F)c2c(=O)n1-c1ccccc1,126,-12.7
C[N+]1(C)CCC(=C(c2ccccc2)c2ccccc2)CC1 [diphemanil-methylsulfate],110,-3.62
Cn1cc(-c2cnn3c(N)c(Br)c([C@@H]4CCCNC4)nc23)cn1,185,5.65
CN(Cc1cnc2nc(N)nc(N)c2n1)c1ccc(C(=O)N[C@@H](CCC(=O)O)C(=O)O)cc1 [Abitrexate],200,13.3
CC(C)OC(=O)OCOP(=O)(CO[C@H](C)Cn1cnc2c(N)ncnc21)OCOC(=O)OC(C)C [Tenofovir-Disoproxil-Fumarate],91.2,2.43
COc1cc2nc(N3CCN(C(=O)C4COc5ccccc5O4)CC3)nc(N)c2cc1OC (stereo not given) [Doxazosin-mesylate],105,8.14
CCn1c2ccccc2c2cc(Nc3ccnc(NCCCN4CCOCC4)n3)ccc21 [ehop-016],100,-3.62
CC(=O)c1c(C)c2cnc(Nc3ccc(N4CCNCC4)cn3)nc2n(C2CCCC2)c1=O,150,3.72
COC(=O)N1CCN(Cc2cccc(NC(=O)Nc3ccc(C)nc3)c2F)CC1,125,-11.4
CNC(=O)CN1CCC(Oc2cc3c(Nc4cccc(Cl)c4F)ncnc3cc2OC)CC1,112,-3.72
CNC(=O)c1ccc(C)c(-n2c(C)cc(OCc3ccc(F)cc3F)c(Br)c2=O)c1,130,-8.41
Cc1ccc(C(=O)Nc2cccc(C(F)(F)F)c2)cc1Nc1nc(-c2cccnc2)nc2c1cnn2C,140,-9.04
O=c1cc(-c2ccccc2)oc2cc(O)c(O)c(O)c12 [Baicalein],108,1.24
CC(=O)OCC[N+](C)(C)C [Acetylcholine-chloride],104,-16.8
Cn1cc(-c2ccc3ncc(Cc4ccc5ncccc5c4)n3n2)cn1,123,-6.97
Cn1cc(-c2ccc3c(c2)CCN3C(=O)Cc2cccc(C(F)(F)F)c2)c2c(N)ncnc21,131,39.3
CC(=O)O[C@]1(C(C)=O)CC[C@H]2[C@@H]3C=C(Cl)C4=CC(=O)[C@@H]5C[C@@H]5[C@]4(C)[C@H]3CC[C@@]21C [cyproterone-acetate],142,-6.79
CCCCN(Cc1ccc(C(=O)NO)cc1)C(=O)Nc1ccccc1 [nexturastat-a],105,6.74

Compound,normalized SmoIP GFP fluorescence [1] [%],normalized SmoIP GFP fluorescence [2] [%]
CN1CCc2nc(C(=O)N[C@@H]3C[C@@H](C(=O)N(C)C)CC[C@@H]3NC(=O)C(=O)Nc3ccc(Cl)cn3)sc2C1 [edoxaban],106,-1.34
N#C/C(=C(/N)Sc1ccc(N)cc1)c1ccccc1C(F)(F)F,131,10.2
CN(C)CCOc1ccc(-c2nc(-c3ccncc3)c(-c3ccc4c(c3)CC/C4=N\O)[nH]2)cc1,114,4.48
COc1ccccc1N1CCN(CCCNc2cc(=O)n(C)c(=O)n2C)CC1 [urapidil-hydrochloride],110,-7.96
Nc1nc(CC(=O)Nc2ccc(CCNC[C@H](O)c3ccccc3)cc2)cs1 [mirabegron-ym178],108,-5.15
CCOC(=O)C1=C(N)Oc2ccc(Br)cc2C1C(C#N)C(=O)OCC (stereo not given),97.9,1.03
Cc1cccc(Nc2ccccc2C(=O)O)c1C [mefenamic-acid],111,-1.23
COc1c(C)c(C(=O)c2ccc(N)c(C(=O)O)c2)n2ccccc12,113,-1.34
Cn1ncnc1[C@H]1c2n[nH]c(=O)c3cc(F)cc(c23)N[C@@H]1c1ccc(F)cc1,107,-2.82
C[C@@H](NCCc1ccc(O)cc1)[C@@H](O)c1ccc(O)cc1 [Ritodrine-hydrochloride-Yutopar],144,-5.98
CC1(C)O[C@@H]2[C@@H](CO[C@@]3(COS(N)(=O)=O)OC(C)(C)O[C@@H]23)O1 [Topiramate],114,5.45
CC(=O)O/N=C1\C(=O)N(Cc2cc(Cl)ccc2Cl)c2ccc(Cl)cc21,106,-2.93
CN1CCc2c(c3ccccc3n2Cc2ccc(C(=O)NO)cc2)C1 [tubastatin-a],108,-3.05
COc1ccc(CNCc2cccc3ccccc23)cc1,111,-2.82
COc1cc(N2CCC(N3CCN(C)CC3)CC2)ccc1Nc1ncc(Cl)c(Nc2ccccc2S(=O)(=O)C(C)C)n1,109,10.2
Nc1nccc2c1ncn2[C@@H]1C=C(CO)[C@@H](O)[C@H]1O [3-deazaneplanocin-a-dznep],142,0.702
Clc1ccc2c(c1)CCc1cccnc1C2=C1CCNCC1 [desloratadine],109,1.21

# Source: the supplement of paper PMC5662767
